{
  "source": "the supplement of paper PMC6555819",
  "data": [
    {"tested_on": "VDR:RXRa (NR concentration 270 nM, RXRa partner concentration 90 nM)", "assay": "PBM binding z-score (relative to random genomic background probes); higher = stronger binding; sequences stand for … in GC…GCGATTGACAGCGTAGAATGAAGG", "procedure": "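Protein-binding microarray (Agilent 4x180K custom design, double-stranded 60-nt probes: 5' GC cap, 34-nt variable region, 24-nt constant primer region; full probe sequence given). Purified or IVT nuclear receptor:RXRα heterodimers (3:1 NR:RXRα, mostly 270:90 nM) or homodimers were incubated for 1 h in PBS with 2% milk and no ligand, then detected with Alexa488 antibodies. Fluorescence from o1-orientation probes (~5 replicates averaged) was converted to z-scores against 500 random hg19 background probes. Variable regions are seed direct-repeat (DR0–DR5) sites, all their single-nucleotide variants and half-site ablations.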", "values": [
      {"sequence": "CCTACTAGTTGACCATAAGGGCAACCGAAGCTCG", "PBM binding z-score": 0.471},
      {"sequence": "GCTTACGGGTCAACGGTTATAGCATGAATAGAAT", "PBM binding z-score": 3.88},
      {"sequence": "TTACCAAGGTGAAGGTCGATGATCCCTCTGTAGA", "PBM binding z-score": 0.54},
      {"sequence": "CGAACTAGATCAGAACAGGACAGTGAAGGATGAT", "PBM binding z-score": -0.438},
      {"sequence": "AGTAGCAGGCCAAGTTTGGGTCACTCAAACAAAG", "PBM binding z-score": 0.609},
      {"sequence": "TTACCAAGGTGAAGGTGGTTGATCCCTCTGTAGA", "PBM binding z-score": 0.0919},
      {"sequence": "TATTGTAGATCAATAGAGGTTAAGAAAGTGCGCT", "PBM binding z-score": 1.91},
      {"sequence": "ATCTCTAGATAAAAGTTCAGTGAATCCCGAGGAT", "PBM binding z-score": 0.828},
      {"sequence": "ATCGAAAGGACGAGGTGAGTATAGAGAAAGGGAA", "PBM binding z-score": -0.203},
      {"sequence": "GATACAGGGTCAGCTAGATGCCAGAGTATGGAAA", "PBM binding z-score": 2.58},
      {"sequence": "CTCGAAAGGTCGGTTCAGGTGAGTATACGGATAA", "PBM binding z-score": 2.71},
      {"sequence": "CAAACTAGGTTACCGGAAGGTCAAAGTCCGCATG", "PBM binding z-score": 4.16},
      {"sequence": "ATATGTAAGTTAGCTGGGGTCATTCAGACTAGGC", "PBM binding z-score": 5.25},
      {"sequence": "CAAACTAGGTCTCGAAAGGTCAAAGTCGAATGAC", "PBM binding z-score": 4.71},
      {"sequence": "TCATATAGATAATACAGGTGAAAGTCGGCATCTA", "PBM binding z-score": 1.17},
      {"sequence": "AGAATGAGGTTAATATCAGGGAAACAGAATACAT", "PBM binding z-score": 1.04},
      {"sequence": "CCTCGGAGGACAACAGGAGGTCAGAGCTGCCAGA", "PBM binding z-score": 2},
      {"sequence": "ACCGAAAGGTCGAAGGTGAGTATACCCACCCGAA", "PBM binding z-score": 2.95},
      {"sequence": "CCTATTAGTTGACTATAAGGGCAACCGAAGCTCG", "PBM binding z-score": 0.181},
      {"sequence": "TCTTGTAGATCAAGCAGGTTAAGACAGCCTGAGT", "PBM binding z-score": 0.279},
      {"sequence": "CCGACTGGGGCAAGGTAACCATAACGCACAGCCA", "PBM binding z-score": -0.466},
      {"sequence": "ACTATTAGTTGAGATGAGGGCAACCGATAGGTTG", "PBM binding z-score": 0.654},
      {"sequence": "GCGACTGGGGCAAAGCAGCTTACCATAAGGTTGG", "PBM binding z-score": -0.87},
      {"sequence": "TCCTATAGGTAAATGCTAGGTGAAAGTCCGATCT", "PBM binding z-score": 0.359},
      {"sequence": "GGAACGAGGGCAAGGTTGATAGCATCTGTCGACG", "PBM binding z-score": 0.638},
      {"sequence": "ATATGTAGGTTAGCTGGGGTCATTCATACTAGGC", "PBM binding z-score": 6.21},
      {"sequence": "AGTCACAGTTCAGGACGAGGTAACGTAAAGCACG", "PBM binding z-score": 1.12},
      {"sequence": "CCTACTGGGCCAAATGTCATTGATTCCAATGCTC", "PBM binding z-score": 0.0339},
      {"sequence": "TCGTGTAGGTTAGTCGGGGCATTCAGCCAACATA", "PBM binding z-score": 2.72},
      {"sequence": "CCTGCTAGGTGAATGGTCAGCTAAAGCAGCTCGC", "PBM binding z-score": -0.699},
      {"sequence": "AGAATGAGGTTATACGTAGATCAGGGACGAAAGT", "PBM binding z-score": 1.46},
      {"sequence": "CCTACTGGGCCATTCAGAGGTCGTTGATCATATG", "PBM binding z-score": 1.49},
      {"sequence": "GCGACTGGGGCATCAGCAGATTACCATAACTTAA", "PBM binding z-score": -0.562},
      {"sequence": "TCATATAGGTAAATCCTAGGTGAAAGTCCGATCT", "PBM binding z-score": 0.7},
      {"sequence": "ACTAGTTGGTCGGCTGAGGTCACACACAATTCGG", "PBM binding z-score": 3.94},
      {"sequence": "ACTGGGAGGACAAAGGTCAGAGCTACGCCAGTGA", "PBM binding z-score": 3.73},
      {"sequence": "CTGCCAAGGTGAACAAGGTCGTTGATTACTATTC", "PBM binding z-score": 5.88},
      {"sequence": "CCTAGCAGGACAGGGTCACTCAAGCATTTCGCTT", "PBM binding z-score": 2.9},
      {"sequence": "ACGAGCAGGCCAAGGGTCACTCAAGATTAGTCCG", "PBM binding z-score": 2.72},
      {"sequence": "TCATATAGGTAATACAGGTGAAAGACGGCATCTA", "PBM binding z-score": 1.02}
    ]}
  ]
}
